Shiga toxin inh: inhibitors of Shiga toxin in Vero cells | Vero cells, Shiga toxin protein synthesis inhibition reporter | inhibition, % at 38.7 µM | 290,000 compounds, 9.2% hits; in the data active = inhibition mostly above about 28%, no sharp cut-off; inactive = mostly below about 43%; also: 0% is about no effect
HCMV antiviral: blocks human cytomegalovirus replication | HFF cells, HCMV-luciferase reporter, 72 h; active compounds read low | activity change, negative = inhibition, % at 57.5 µM | 410,000 compounds, 4.5% hits | AID 1259415; in the data active = activity change below about -60%; inconclusive = no clear call, values can overlap the other calls; inactive = above about -39%; also: % is scaled to controls: 0 for no effect and ±100 for the full control effect
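Human foreskin fibroblasts infected with luciferase-reporter HCMV at MOI 1 PFU/cell, compounds at two doses. Luciferase measured 72 h post infection; normalized to buffer-only basal and Salinomycin (10uM) controls.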
Pf growth 48h: inhibits P. falciparum growth in the first generation, 48 h; P. falciparum luciferase growth in erythrocytes, 48 h; Potency, µM (highest dose often 28.7 µM), for inactives: at the highest dose activity change, negative = inhibition, actives largely listed as inhibitors; 310,000 compounds, 5.9% hits; AID 504832; also: potency is read from the fitted curve at half-maximal effect; % is scaled to controls: 0 for no effect and ±100 for the full control effect
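Luciferase-expressing parasites in RBCs, 2% Hct / 0.1% parasitemia final; RPMI 1640 + 0.5% Albumax; 37 C, 5% CO2, one generation; luminescence read-out, lower signal = inhibition.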
CHX counter: counter-screen for Shiga toxin inhibitors: cycloheximide protein synthesis inhibition | cell reporter, cycloheximide protein synthesis inhibition counterscreen | max response, % | 300,000 compounds, 12% hits | AID 2314; in the data active = max response mostly above about 13%, no sharp cut-off; inactive = mostly below about 14%; also: read at 38.3 µM for the half of the compounds with a filed dose; 0% is about no effect
Pf growth 96h: P. falciparum growth inhibition at 96 hours | P. falciparum luciferase reporter growth, 96 h | Potency, µM (highest dose often 28.7 µM), without a hit: at the highest dose activity change, negative = inhibition, most hits filed as inhibitors | 320,000 compounds, 6.9% hits | AID 504834; also: potency is read from the fitted curve at half-maximal effect; % is scaled to controls: 0 for no effect and ±100 for the full control effect
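Infected RBCs, 2% Hct / 0.05% parasitemia final; luciferase-reporter P. falciparum; cpd 96 h, 37 C, 5% CO2; luciferase detection reagent; luminescence.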
The depositor's hits bear a star; ? = inconclusive; . = no result given; ! = a repeat was not active; [ ] = dose if it differs, or a comment. Sampled rows, rich in hits. Any-hit rate of the full collection: about 20%. Unless noted, calls follow the shape of the dose curve; as a rule, active = well fitted inhibition curve with a large enough effect; inconclusive = small, poorly fitted or top-dose-only effect, or another doubt; inactive = no such curve, though single readings can be large or run the other way.

SMILES | Shiga toxin inh | HCMV antiviral | Pf growth 48h | CHX counter | Pf growth 96h
CCSc1nnc2c(n1)[nH]c1c(C)cccc12 | 26 | ? | . | 19* | .
COc1ccc(-c2noc(CN(C)Cc3ccc(C)o3)n2)cc1 | 35* | -24 | 17% | 11* | 3%
CN(C(=O)CSc1nc2ccccc2o1)C1CCS(=O)(=O)C1 (stereo not drawn) | . | 4 | 43% | . | 42%
CCCC[n+]1c(C)sc2cc(OC)ccc21 | -7 | 1 | -1% | 1 | 24%
Cc1cccc(N2CCN(C(=S)c3ccc([N+](=O)[O-])cc3)CC2)c1 | -15 | -63* | 5% | -5 | 33%
COc1ccc(-c2nnc(SCC(=O)N3CCC(C)CC3)o2)cc1 | . | -7 | . | . | .
Cc1cc(C)c(S(=O)(=O)NCc2ccc3c(c2)CCN3C(=O)c2ccccc2)c(C)c1 | . | -60* | . | . | .
CC[n+]1c(C)sc2c3ccsc3ccc21 | -3 | -16 | 15µM* | 10 | 33%
COc1ccc(C(=O)NC(=S)NCc2ccco2)cc1 | 44* | -25 | 14% | 22* | 3%
Cc1cccc(C)c1NC(=O)COC(=O)CCc1c[nH]c2ccccc12 | . | -13 | 3.7µM* | . | 6.6µM*
CCOC(=O)CN1C(=O)S/C(=C/c2ccc(O)c([N+](=O)[O-])c2)C1=O | 12 | ? | -7% | -2 | ?
O=C(C[n+]1cc(-c2ccc(F)cc2)n2c1CCC2)Nc1nc(-c2ccc(F)cc2)cs1 | 14 | 119 | ? | -1 | ?
FC(F)(F)c1cccc(Cc2noc(CN3CCCC(OCc4ccccn4)C3)n2)c1 (stereo not drawn) | -1 | 10 | -3% | 2 | 15µM*
CCC(C)[C@H](NC(=O)N1CCn2c1nc1ccccc12)C(=O)NCc1ccccc1 (stereo partly drawn) | -7 | -27 | ? | -2 | 0%
O=c1c2ccccc2nc2n1CC/C2=C\N1CCN(c2ccc([N+](=O)[O-])cc2)CC1 | . | 183 | . | . | .
CCC(=O)Nc1cc(C(=O)N2CCC3(CC2)OCCO3)ccc1S(=O)(=O)c1ccc(C)cc1 | 28 | 9 | 19% | -5 | 3.7µM*
CC1(C)C(=O)Nc2ccccc2N1C(=O)Cn1ncc(Cl)c(Cl)c1=O | -28 | 12 | ? | -8 | -1%
O=C(N/C(=C\c1cccc([N+](=O)[O-])c1)C(=O)N1CCOCC1)c1ccc([N+](=O)[O-])cc1 | 3 | -11 | 2% | -7 | -4%
COc1ccc(-c2cc(OC)c3c(C)oc(C)c3c(=O)c2)cc1OC | 16 | 70 | 4.7µM* | 4 | 29%
O=C(CCOc1ccccc1)Nc1nnc(-c2ccc3c(c2)OCCO3)o1 | 47 | 18 | 6% | 21* | 21%
CC(=O)Nc1sc(N/N=C\c2ccc(O)cc2)nc1-c1cccs1 | 68* | -27 | 18% | 27* | 8%
C/C(CCc1ccccc1)=N/NC(=O)C(=O)NCc1ccccc1 | -9 | 17 | 21% | 0 | 61%
C=CCn1c(=O)c2ccccc2n2c(SCc3nc4ccccc4s3)nnc12 | 131* | 122 | 140% | 45* | .
CCOc1ccc(C(CC(=O)Nc2ccc(C(=O)OC)cc2)N2Cc3ccccc3C2=O)cc1OC (stereo not drawn) | . | 4 | . | . | .
COc1ccc(-n2c(=O)[nH]cc(C(=O)Nc3ccc4c(c3)OCCO4)c2=O)cc1OC | 15 | 26 | 10% | -4 | 7%
SMILES | Shiga toxin inh | HCMV antiviral | Pf growth 48h | CHX counter | Pf growth 96h
O=C(Nc1ccc(F)c(Cl)c1)C1CCN(S(=O)(=O)c2ccc3c(c2)CCCN3C(=O)C2CCC2)CC1 | . | -38 | . | . | .
O=C(Nc1ccc(F)cc1)C1CCCCC1 | 34 | -23 | 3% | 12 | -17%[5.75 µM]
COc1ccccc1OCC(=O)NC1CCCCCCC1 | . | -13 | . | . | .
Cc1nc2nc(SCC(=O)NCCCN3CCCCC3)nn2c(C)c1Cc1ccccc1 | -8 | -37 | ? | -7 | -18%
O=C(O)c1ccccc1Oc1ccc(Oc2ccccc2)cc1 | 25 | 28 | 0% | 7.5* | ?
C[C@H]1CN(C2CCCCC2)C(=O)[C@@H]1CC(=O)Nc1ccc(Br)cc1 | . | -32 | . | . | .
CNC(=S)N1CCN(c2ccc([N+](=O)[O-])cc2)CC1 | -20 | 11 | ? | 2 | 13µM*
CCOC(=O)N1CCC(NC(=O)c2cnn(-c3cccc(C)c3)c2-n2cccc2)CC1 | . | 0 | . | . | .
Cc1cccc2nc(-c3cccnc3)c(Nc3ccc(C(C)C)cc3)n12 | . | -83* | . | . | .
CCOC(=O)c1sc(Nc2ccc(C)cc2C)nc1C | 19 | ? | ? | 18* | .
O=P(O)(OCc1ccccc1)OCc1ccccc1 | . | 12 | 24% | . | 48%
O=C(NCCc1ccccc1)c1ccc(CS(=O)(=O)c2ccc(Cl)cc2)o1 | 17 | -60*! | ? | 13 | -1%
COC(=O)c1c(NC(=O)CN2CCC3(O)CCCCC3C2c2ccc(OC)cc2OC)sc(C)c1C (stereo not drawn) | -5 | ? | 12µM* | 7 | -18%
CC1Cc2cc(S(=O)(=O)NCCc3ccccc3)ccc2N1C(=O)C1CCC1 (stereo not drawn) | . | -19 | . | . | .
CC1CCN(c2ccc(NC(=O)Cc3ccccc3)cc2)CC1 | 16 | -3 | 19% | 14 | ?
CCOP(=O)(Cc1ccc(C(C)(C)CC(C)=O)o1)OCC | -13 | -12 | 2% | -1 | 24%
O=C(CCCC1=NS(=O)(=O)c2ccccc2N1)NCCc1ccc(Cl)cc1 | 26 | -29 | -6% | 1 | 4%
Cc1ccc(Cl)cc1NC(=O)C1CCCCC1C(=O)O (stereo not drawn) | 14 | -27 | -4% | -2 | -8%[5.75 µM]
Cc1c(C(=O)O)cccc1-n1c(C)cc(/C=N/Nc2ccc([N+](=O)[O-])cn2)c1C | 71* | -25 | ? | 32* | ?
O=C(Nc1ccc(Br)cc1Cl)c1cnccn1 | 30 | 45 | 29% | 19* | .
COc1ccc(NC(=O)CN2C(=O)COc3ccc(S(=O)(=O)N4CCCCC4)cc32)c(OC)c1 | -3 | -29 | ? | 6 | ?
CCN(CC)c1nc(Oc2ccc(C(=O)NN)cc2)nc(Oc2ccc(C(=O)NN)cc2)n1 | -18 | ? | 9.3µM* | -3 | 9.3µM*
O=S(=O)(NCC(c1ccco1)N1CCN(c2ccc(F)cc2)CC1)c1ccccc1 (stereo not drawn) | . | 6 | . | . | .
CCOC(=O)C1(CCc2ccccc2)CCN(C(=O)Cc2nonc2C)CC1 | 63* | 11 | -18% | 14* | ?
Cc1[nH]n(C(N)=S)c(=O)c1N=Nc1ccc(S(=O)(=O)N2CCCCCC2)cc1 | 46 | 24 | . | 14 | 64%
CCCN1CCN(C(=O)C2CCN(c3nnc(C)c4c(C)n(-c5ccc(C)cc5)nc34)CC2)CC1 | -7 | ? | 10µM* | -2 | ?
CC(C)n1c(O)c(N=NC(=O)Cc2csc(N3CCOCC3)n2)c2ccccc21 | 19 | -1 | 13µM* | -3 | ?
CCOc1ccccc1OCC(=O)OCC(=O)Nc1ncc(Cl)cc1Cl | -9 | -72* | 13% | -5 | 10%
COc1ccccc1Cc1c(-c2ccco2)nc2ccc(C)cn12 | . | 20 | . | . | .
CC1=C(/C=C/C(C)=C/C=C/C(C)=C/CO)C(C)(C)CCC1 | . | . | ? | . | 11µM*

Source: PubChem (National Center for Advancing Translational Sciences (NCATS))
